Consider nine sequences from publication PMC7862700, “An all-to-all approach to the identification of sequence-specific readers for epigenetic DNA modifications on cytosine”.

What all share (test): DAPPL (digital affinity profiling via proximity ligation, sequencing); 10 mM Tris-HCl pH 7.5, 50 mM NaCl, 1 mM DTT, 4% glycerol, room temperature, 30 min; GST-TFs on glutathione beads, 16-mer random dsDNA library, 0.1% formaldehyde crosslink after washing; high values mean tight binding
Settings in all cases: protein: recombinant; tags: N-terminal GST; dsDNA, one strand shown

The target of one test is T1, ERF (Homo sapiens, UniProt P50548 1-548).
T1 sequence: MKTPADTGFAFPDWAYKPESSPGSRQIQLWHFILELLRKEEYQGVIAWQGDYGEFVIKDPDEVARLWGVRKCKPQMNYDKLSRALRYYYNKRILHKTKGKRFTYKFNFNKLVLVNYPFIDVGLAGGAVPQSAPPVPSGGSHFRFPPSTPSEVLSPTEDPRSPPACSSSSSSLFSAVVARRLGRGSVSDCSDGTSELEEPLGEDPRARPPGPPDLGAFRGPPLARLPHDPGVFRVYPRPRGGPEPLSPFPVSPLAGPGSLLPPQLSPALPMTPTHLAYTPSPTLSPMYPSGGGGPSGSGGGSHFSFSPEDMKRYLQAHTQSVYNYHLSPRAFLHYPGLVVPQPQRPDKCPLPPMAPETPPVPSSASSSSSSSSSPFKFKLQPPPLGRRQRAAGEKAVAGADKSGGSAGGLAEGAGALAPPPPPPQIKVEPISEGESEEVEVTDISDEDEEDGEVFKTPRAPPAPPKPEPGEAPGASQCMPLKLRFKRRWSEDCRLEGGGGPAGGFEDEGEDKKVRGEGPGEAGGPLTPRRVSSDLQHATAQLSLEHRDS
Summed up: (§1)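 Each value of binding signal is a hexamer's read frequency for a factor divided by the same hexamer's frequency in the tag-only sample. Barcoded, bead-captured GST fusions of human transcription factors made in yeast were pooled with that sample and incubated with 200 nmole of a random double-stranded 16-mer DNA library in Tris/NaCl/DTT/glycerol buffer at room temperature for 30 min. Washing, 0.1% formaldehyde crosslinking, proximity ligation, PCR and Illumina NextSeq500 sequencing followed.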

In a further test the target is T2, ETV3L (Homo sapiens, UniProt Q6ZN32 1-361).
T2 sequence: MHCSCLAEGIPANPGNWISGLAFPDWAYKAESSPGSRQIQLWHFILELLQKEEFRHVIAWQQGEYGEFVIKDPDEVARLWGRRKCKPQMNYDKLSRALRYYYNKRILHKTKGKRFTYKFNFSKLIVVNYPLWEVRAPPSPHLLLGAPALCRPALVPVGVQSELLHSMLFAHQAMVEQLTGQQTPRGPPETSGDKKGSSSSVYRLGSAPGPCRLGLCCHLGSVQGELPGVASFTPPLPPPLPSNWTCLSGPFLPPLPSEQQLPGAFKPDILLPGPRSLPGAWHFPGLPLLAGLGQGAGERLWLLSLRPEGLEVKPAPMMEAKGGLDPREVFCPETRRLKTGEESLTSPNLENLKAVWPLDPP
An outline of the steps:
as §1

A further test deals with T3, ETS2 (Homo sapiens, UniProt P15036 1-469).
T3 sequence: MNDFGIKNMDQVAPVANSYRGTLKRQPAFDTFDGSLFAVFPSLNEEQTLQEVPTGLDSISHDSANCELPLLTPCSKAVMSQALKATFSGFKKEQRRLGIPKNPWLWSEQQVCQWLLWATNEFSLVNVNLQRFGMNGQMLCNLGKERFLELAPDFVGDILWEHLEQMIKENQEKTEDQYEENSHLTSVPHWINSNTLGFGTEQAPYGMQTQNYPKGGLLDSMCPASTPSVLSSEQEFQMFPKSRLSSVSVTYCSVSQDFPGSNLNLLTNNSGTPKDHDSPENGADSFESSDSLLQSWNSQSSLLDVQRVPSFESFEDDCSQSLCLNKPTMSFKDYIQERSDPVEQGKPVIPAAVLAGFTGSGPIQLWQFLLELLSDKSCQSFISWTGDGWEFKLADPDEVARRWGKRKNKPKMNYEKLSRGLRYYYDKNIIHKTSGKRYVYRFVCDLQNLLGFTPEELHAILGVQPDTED
Summed up:
as §1

A further test concerns the target T4, SPDEF (Homo sapiens, UniProt O95238 1-335).
T4 sequence: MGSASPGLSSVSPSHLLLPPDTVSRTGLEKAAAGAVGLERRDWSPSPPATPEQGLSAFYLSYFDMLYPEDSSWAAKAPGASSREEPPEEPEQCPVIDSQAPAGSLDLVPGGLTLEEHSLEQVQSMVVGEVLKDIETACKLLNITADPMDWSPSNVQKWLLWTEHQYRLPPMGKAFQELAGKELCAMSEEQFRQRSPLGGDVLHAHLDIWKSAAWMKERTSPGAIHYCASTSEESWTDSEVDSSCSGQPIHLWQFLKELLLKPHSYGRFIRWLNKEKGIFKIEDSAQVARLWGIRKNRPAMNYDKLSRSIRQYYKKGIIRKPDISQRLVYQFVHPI
An outline of the steps:
as §1

The next test concerns the target T5, ETV7 (Homo sapiens, UniProt Q9Y603 1-341).
T5 sequence: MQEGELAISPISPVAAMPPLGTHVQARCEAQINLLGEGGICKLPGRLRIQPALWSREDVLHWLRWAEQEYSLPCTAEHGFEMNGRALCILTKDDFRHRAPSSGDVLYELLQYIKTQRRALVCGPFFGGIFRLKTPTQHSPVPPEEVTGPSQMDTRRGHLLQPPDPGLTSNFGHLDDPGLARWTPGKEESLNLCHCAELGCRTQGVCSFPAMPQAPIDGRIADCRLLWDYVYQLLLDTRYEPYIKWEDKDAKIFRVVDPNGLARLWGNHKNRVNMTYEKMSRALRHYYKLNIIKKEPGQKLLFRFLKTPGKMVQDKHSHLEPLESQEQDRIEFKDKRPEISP
Summed up:
as §1

A further test addresses T6, ELF5 (Homo sapiens, UniProt Q9UKW6-2 1-255).
T6 sequence: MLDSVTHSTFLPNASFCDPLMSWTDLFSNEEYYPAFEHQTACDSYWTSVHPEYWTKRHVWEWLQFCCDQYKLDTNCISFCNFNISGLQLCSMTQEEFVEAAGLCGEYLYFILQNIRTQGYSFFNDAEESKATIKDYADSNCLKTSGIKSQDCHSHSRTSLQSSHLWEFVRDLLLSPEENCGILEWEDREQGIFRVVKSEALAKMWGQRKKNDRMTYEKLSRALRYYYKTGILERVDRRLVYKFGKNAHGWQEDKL
An outline of the steps:
as §1

The next test deals with T7, ETV3 (Homo sapiens, UniProt P41162-2 1-143).
T7 sequence: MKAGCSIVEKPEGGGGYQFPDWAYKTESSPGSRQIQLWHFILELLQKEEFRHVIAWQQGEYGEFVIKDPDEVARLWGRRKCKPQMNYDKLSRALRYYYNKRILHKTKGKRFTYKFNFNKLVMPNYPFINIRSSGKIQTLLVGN
An outline of the steps:
as §1

The target in the next test is ETV6 (Homo sapiens, UniProt P41212 1-452). An outline of the steps: as §1
Chain of ETV6 (P41212 whole entry): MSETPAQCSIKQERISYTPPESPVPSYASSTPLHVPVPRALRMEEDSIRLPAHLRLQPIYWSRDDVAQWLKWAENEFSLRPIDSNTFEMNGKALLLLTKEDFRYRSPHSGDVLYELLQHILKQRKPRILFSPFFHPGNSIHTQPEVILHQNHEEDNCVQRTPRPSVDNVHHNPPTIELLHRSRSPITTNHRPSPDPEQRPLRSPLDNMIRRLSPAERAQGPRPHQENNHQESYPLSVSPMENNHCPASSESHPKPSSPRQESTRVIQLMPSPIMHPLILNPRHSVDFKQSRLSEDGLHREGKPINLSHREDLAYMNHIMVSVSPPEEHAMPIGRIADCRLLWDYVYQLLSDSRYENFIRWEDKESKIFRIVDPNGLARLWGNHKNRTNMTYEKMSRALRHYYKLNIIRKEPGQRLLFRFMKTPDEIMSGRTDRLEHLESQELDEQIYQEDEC

For TCACCC, the binding signal was 1.2 fold enrichment (6-mer frequency, TF over GST control) in the test with ERF; 1.16 fold enrichment (6-mer frequency, TF over GST control) in the test with ETV3L; 1.13 fold enrichment (6-mer frequency, TF over GST control) with ETS2; 1.23 fold enrichment (6-mer frequency, TF over GST control) with SPDEF; 1.04 fold enrichment (6-mer frequency, TF over GST control) in the test with ETV7; 1.07 fold enrichment (6-mer frequency, TF over GST control) with ELF5. Moreover, the binding signal with ETV3 was 1.14 fold enrichment (6-mer frequency, TF over GST control); with ETV6 it was 1.05 fold enrichment (6-mer frequency, TF over GST control).

On to ACCTCG, for which the binding signal with ERF was 1.2 fold enrichment (6-mer frequency, TF over GST control); with ETV3L, 1.22 fold enrichment (6-mer frequency, TF over GST control); with ETS2 it was 1.11 fold enrichment (6-mer frequency, TF over GST control); with SPDEF, 1.06 fold enrichment (6-mer frequency, TF over GST control); in the test with ETV7 it was 1.21 fold enrichment (6-mer frequency, TF over GST control); with ELF5, 1.06 fold enrichment (6-mer frequency, TF over GST control). Further, the binding signal with ETV3 is 1.1 fold enrichment (6-mer frequency, TF over GST control); with ETV6, 1.09 fold enrichment (6-mer frequency, TF over GST control).

Consider CTCCCT, for which the binding signal with ERF was 1.72 fold enrichment (6-mer frequency, TF over GST control); with ETV3L, 1.54 fold enrichment (6-mer frequency, TF over GST control); with ETS2, 1.57 fold enrichment (6-mer frequency, TF over GST control); in the test with SPDEF it was 1.53 fold enrichment (6-mer frequency, TF over GST control); with ETV7, 1.52 fold enrichment (6-mer frequency, TF over GST control); with ELF5, 1.41 fold enrichment (6-mer frequency, TF over GST control). Further, the binding signal in the test with ETV3 is 1.55 fold enrichment (6-mer frequency, TF over GST control); with ETV6, 1.37 fold enrichment (6-mer frequency, TF over GST control).

On to ACCAAC, for which the binding signal in the test with ERF was 1.24 fold enrichment (6-mer frequency, TF over GST control); with ETV3L, 1.13 fold enrichment (6-mer frequency, TF over GST control); with ETS2 it was 1.15 fold enrichment (6-mer frequency, TF over GST control); in the test with SPDEF, 1.22 fold enrichment (6-mer frequency, TF over GST control); with ETV7 it was 1.13 fold enrichment (6-mer frequency, TF over GST control); with ELF5, 1.13 fold enrichment (6-mer frequency, TF over GST control). The binding signal with ETV3 was 1.24 fold enrichment (6-mer frequency, TF over GST control); with ETV6, 1.2 fold enrichment (6-mer frequency, TF over GST control).

Regarding CTATTG, the binding signal was 1.37 fold enrichment (6-mer frequency, TF over GST control) with ERF; 1.27 fold enrichment (6-mer frequency, TF over GST control) in the test with ETV3L; 1.35 fold enrichment (6-mer frequency, TF over GST control) in the test with ETS2; 1.18 fold enrichment (6-mer frequency, TF over GST control) in the test with SPDEF; 1.25 fold enrichment (6-mer frequency, TF over GST control) with ETV7; 1.23 fold enrichment (6-mer frequency, TF over GST control) with ELF5. Moreover, the binding signal with ETV3 is 1.42 fold enrichment (6-mer frequency, TF over GST control); with ETV6, 1.35 fold enrichment (6-mer frequency, TF over GST control).

With CCGAGC, the binding signal with ERF is 1.17 fold enrichment (6-mer frequency, TF over GST control); in the test with ETV3L, 1.1 fold enrichment (6-mer frequency, TF over GST control); with ETS2, 1.17 fold enrichment (6-mer frequency, TF over GST control); in the test with SPDEF, 1.06 fold enrichment (6-mer frequency, TF over GST control); in the test with ETV7 it was 1.15 fold enrichment (6-mer frequency, TF over GST control); in the test with ELF5, 1.12 fold enrichment (6-mer frequency, TF over GST control). Further, the binding signal with ETV3 is 1.04 fold enrichment (6-mer frequency, TF over GST control); with ETV6 it was 1.13 fold enrichment (6-mer frequency, TF over GST control).

In the case of GCCGAC, the binding signal in the test with ERF was 1.2 fold enrichment (6-mer frequency, TF over GST control); in the test with ETV3L, 1.29 fold enrichment (6-mer frequency, TF over GST control); with ETS2, 1.15 fold enrichment (6-mer frequency, TF over GST control); in the test with SPDEF, 1.12 fold enrichment (6-mer frequency, TF over GST control); in the test with ETV7, 1.12 fold enrichment (6-mer frequency, TF over GST control); with ELF5 it was 1.07 fold enrichment (6-mer frequency, TF over GST control). Also, the binding signal with ETV3 is 1.23 fold enrichment (6-mer frequency, TF over GST control); with ETV6, 1.08 fold enrichment (6-mer frequency, TF over GST control).

With TTCCCT, the binding signal was 1.58 fold enrichment (6-mer frequency, TF over GST control) with ERF; 1.69 fold enrichment (6-mer frequency, TF over GST control) with ETV3L; 1.75 fold enrichment (6-mer frequency, TF over GST control) with ETS2; 1.47 fold enrichment (6-mer frequency, TF over GST control) with SPDEF; 1.55 fold enrichment (6-mer frequency, TF over GST control) with ETV7; 2.49 fold enrichment (6-mer frequency, TF over GST control) with ELF5. The binding signal in the test with ETV3 was 1.75 fold enrichment (6-mer frequency, TF over GST control); with ETV6, 1.66 fold enrichment (6-mer frequency, TF over GST control).

As to CATATC, the binding signal with ERF was 1.42 fold enrichment (6-mer frequency, TF over GST control); with ETV3L, 1.38 fold enrichment (6-mer frequency, TF over GST control); with ETS2, 1.36 fold enrichment (6-mer frequency, TF over GST control); with SPDEF, 1.76 fold enrichment (6-mer frequency, TF over GST control); with ETV7 it was 1.24 fold enrichment (6-mer frequency, TF over GST control); with ELF5 it was 1.32 fold enrichment (6-mer frequency, TF over GST control). Besides, the binding signal with ETV3 is 1.32 fold enrichment (6-mer frequency, TF over GST control); with ETV6, 1.26 fold enrichment (6-mer frequency, TF over GST control).
